Most compounds without a hit are left out; they make up all but 1.4% or so of the library.
PV pol inh: inhibitors of poliovirus RNA polymerase binding and polymerization | poliovirus polymerase elongation, fluorescence polarization; active compounds read low | % elongation, % (compound at 16.7 µg/mL) | actives 0.66% (n = 150,000) | P03300; in the data active = % elongation below about 90%
MenB inh: blocks the Mycobacterium tuberculosis MenB enzyme; P9WNP5; MenB enzyme assay, absorbance read-out; inhibition, % (no concentration beside the values); actives 0.43% (n = 100,000); AID 540299; in the data active = inhibition above about 21%, passing the limit was not always enough
Mtb MbtI inh: blocks the Mycobacterium tuberculosis siderophore enzyme MbtI. P9WFX0. purified MbtI enzyme, fluorescence intensity read-out. actives 0.89% (n = 100,000). inhibition, % (no concentration beside the values); in the data active = inhibition mostly above about 56%, no sharp cut-off; inactive = mostly below about 77%
Target sequence (P9WFX0 whole entry, looked up): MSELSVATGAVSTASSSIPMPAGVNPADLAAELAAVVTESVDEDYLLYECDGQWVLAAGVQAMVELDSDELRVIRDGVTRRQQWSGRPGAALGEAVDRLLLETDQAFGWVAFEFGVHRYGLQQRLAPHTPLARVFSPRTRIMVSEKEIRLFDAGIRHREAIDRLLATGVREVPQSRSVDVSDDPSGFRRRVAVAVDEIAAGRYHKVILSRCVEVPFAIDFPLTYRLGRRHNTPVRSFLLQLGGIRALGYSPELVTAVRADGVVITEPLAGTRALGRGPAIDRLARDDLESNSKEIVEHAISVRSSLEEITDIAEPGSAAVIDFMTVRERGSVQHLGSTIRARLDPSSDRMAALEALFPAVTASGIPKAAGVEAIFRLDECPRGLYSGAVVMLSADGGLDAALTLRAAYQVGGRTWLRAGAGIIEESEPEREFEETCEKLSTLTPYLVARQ
Of the large screens only hits and unclear results are named; the others gave an inactive call; ! = repeats disagree.

CNC(=S)NC1CCS(=O)(=O)C1 (stereo not drawn)	none
COC(=O)NCCSc1nnnn1-c1ccccc1	MenB inh 30.7
C=CCn1c(N)nc2c1c(=O)n(C)c(=O)n2C	MenB inh 49
Cc1ccc(NC(=O)CSc2nc(=O)n(Cc3ccco3)c3c2CCC3)cc1F	PV pol inh 76 (no result: MenB inh, Mtb MbtI inh)
Oc1c(C(c2ccncc2)N2CCCC2)ccc2cccnc12 (stereo not drawn)	none
COc1ccc(C(c2ccc3cccnc3c2O)N2CCCC2)cc1 (stereo not drawn)	none (no result: MenB inh, Mtb MbtI inh)
COc1cccc2c(C)cc(=O)[nH]c12	none (no result: MenB inh)
N#Cc1ccccc1CSc1nc2ccccc2n1-c1ccccc1	none
Cc1cc(C)c(NC(=O)C(C)n2nnc3sc(-c4ccccc4)cc3c2=O)c(C)c1 (stereo not drawn)	none (no result: MenB inh, Mtb MbtI inh)
CCN(CC)S(=O)(=O)c1ccc2c(c1)n(C)c(=O)c(=O)n2C	none
O=C(c1cnn(C(=O)CN2C(=O)COc3ccccc32)c1)c1ccccc1O	none
O=C1c2ccccc2-c2nc3ccccc3nc21	none
CN(C)CCCNc1ncnc2ccccc12	none (no result: Mtb MbtI inh)
Cc1cccc(NC(=O)CSc2ccc(-c3ccccn3)nn2)c1	none (no result: MenB inh, Mtb MbtI inh)
Cc1ccc(P(=O)(N2CCOCC2)N2CCOCC2)o1	none
CCSc1ccccc1C(=O)NCCCn1ccnc1	MenB inh 40
COc1cccc(C2=NS(=O)(=O)N(C)C(C(=O)N3CCCC3)=C2)c1	none
Cc1ccc(Cn2nc(C)c(/C=N/NC(=O)c3ccc4c(c3)OCO4)c2C)cc1	none
CC(C)(C)OC(=O)/C=C/c1c(Cl)nc2sccn12	none (no result: MenB inh)
Oc1ccc(O)c(C2CC3CCC2C3)c1 (stereo not drawn)	Mtb MbtI inh 102
CCn1c(SCC(=O)Nc2ccccc2OC)nc2c([nH]c3ccccc32)c1=O	none
CCn1c(COc2ccccc2OC)nnc1SCC(=O)c1c(C)n(C)c2ccccc12	none
COCc1cc(C)nc2sc3c(=O)[nH]c(-c4ccccc4O)nc3c12	none (no result: Mtb MbtI inh)
CC(Oc1ccc(C(C)C)cc1)C(=O)Nc1nccs1 (stereo not drawn)	none
O=C(O)C1C2C=CC3(CN(c4ccc(Cl)c(F)c4)C(=O)C13)O2 (stereo not drawn)	none (no result: Mtb MbtI inh)
CCOC(=O)C1CCCN1S(=O)(=O)c1cccc2nsnc12 (stereo not drawn)	none
S=c1nc(-c2cccs2)[nH]n1CN1CCCC1	none
O=C(CSc1nnc(-c2cccc(S(=O)(=O)N3CCOCC3)c2)o1)Nc1ncc(C(F)(F)F)cc1Cl	none
CC1=CC(=N/C(C)=N/S(=O)(=O)c2ccc(C)cc2)C=C(C)C1=O	Mtb MbtI inh 86
CC(=O)N1CCc2ccccc2C1	none (no result: Mtb MbtI inh)
COCCNC(=S)N1CCn2c1nc1ccccc12	Mtb MbtI inh 84
O=C(COC(=O)c1ccccc1NCc1ccco1)c1ccc2[nH]c(=O)[nH]c2c1	PV pol inh 44
CCN1CCCC1CNC(=O)CCCN1C(=O)CCn2nc(C)cc21 (stereo not drawn)	none
O=S(=O)(Cc1nc(-c2ccc(Cl)cc2)cs1)c1ccccn1	none
O=C(NCc1ccco1)C(=S)NCc1ccccc1	Mtb MbtI inh 68.4
O=C(CN1CCN(C(=O)c2ccc(-c3ccccc3)cc2)CC1)N1CCCC1	none
CCN1CCSC1=Nc1ccc(OC)cc1	none (no result: PV pol inh)
N#CSc1ccc2nc(N)sc2c1	Mtb MbtI inh 53
O=C1c2ccccc2C(=O)C1c1ccc(O)cc1	none (no result: PV pol inh, MenB inh)
CN1CCCN(C(=O)c2cccs2)CC1	none
O=c1c2ccccc2c2nc3c(=O)c4ccccc4c3nc12	none
O=C(Nc1ccccc1)C(=S)N1CCOCC1	PV pol inh 82 (no result: Mtb MbtI inh)
O=C(CC1=NS(=O)(=O)c2ccccc2N1)NCCC1=CCCCC1	none
COC(=O)c1c(C)oc2ccc(NS(=O)(=O)c3ccc(OC)cc3)cc12	none
CC(C)NC(=O)CSc1nc2ccccc2s1	none
Cc1ccc(S(=O)(=O)Nc2ccc(O)c(Sc3ncn[nH]3)c2)cc1	none (no result: PV pol inh, MenB inh)
O=C(CCn1c(=O)sc2ccccc21)n1c(=O)sc2ccccc21	PV pol inh 75.0 (no result: Mtb MbtI inh)
CCN(CC)c1ccc(N)c(C)c1	Mtb MbtI inh 98
Fc1ccc(Cn2[nH]nnc2=S)cc1	Mtb MbtI inh 69
CCCN(Cc1nnc(-c2ccco2)o1)C(=O)c1ccccc1SCC(=O)N1CCCC1	none
CCOC(=O)c1c(NC(=O)c2cc(C(C)C)on2)sc(C(C)=O)c1C	none (no result: MenB inh, Mtb MbtI inh)
CCOC(=O)c1sc2nc(C)nc(NCCCOC)c2c1C	none
CCn1c(C(=O)OC)cc2c1ccn2-c1ccc(F)cc1	MenB inh 32
Clc1ncnc2sc3c(c12)CCCC3	none
O=C(CC1Sc2ncnn2C1=O)Nc1ccccc1 (stereo not drawn)	Mtb MbtI inh 100
O=C1COc2ccc(-c3csc(-n4nccc4C(F)(F)F)n3)cc2N1	PV pol inh 87.0
O=C1CCCCC1Sc1nnc(C2CC2)n1Cc1ccccc1 (stereo not drawn)	none
CCc1ccccc1N/C=C(\C#N)c1nc2ccccc2[nH]1	none
Cc1ccc(S(=O)(=O)NC(=O)c2ccc(Cl)nc2Cl)cc1	PV pol inh 62.0 (no result: MenB inh)
O=C(c1ccccc1)c1ccccc1NC(=O)c1ccccc1C(=O)O	none (no result: MenB inh, Mtb MbtI inh)
CCOc1ccccc1OCCCC(=O)O	none (no result: MenB inh)
N#Cc1c(-c2ccc3c(c2)OCO3)cc(-c2ccc(F)cc2)nc1N	none
COc1cccc(N2C(=O)/C(=C/C=C/c3ccco3)C(=O)NC2=S)c1	Mtb MbtI inh 101
O=C(CSc1ccccn1)N(C1CCCCC1)C1CCS(=O)(=O)C1 (stereo not drawn)	none
NC(=S)c1ccccn1	PV pol inh 20
Oc1c(/C=N/n2cnnc2)sc2ccccc12	Mtb MbtI inh 71
O=C(Nc1ccccc1)c1nnn(Cc2ccccc2)c1NC(=O)C(F)(F)F	PV pol inh 89.0 (no result: Mtb MbtI inh)
Clc1ccc(Nc2nnns2)cc1	Mtb MbtI inh 59
O=C(CSc1nncc(=O)[nH]1)NCc1ccccc1	none
S=c1[nH]cc2ccccn12	none
CC1CS/C(=C(/C(=O)O)C(=O)/C=C/c2cccc(O)c2)S1 (stereo not drawn)	none (no result: Mtb MbtI inh)
COC(=O)c1sc(NC(=O)C(F)(F)F)c(C(=O)OC)c1C	none
Cc1nc2c3ccccc3nc(NNC(=O)CCC(=O)O)n2n1	none (no result: MenB inh, Mtb MbtI inh)
CC1CC(=S)Nc2ccccc2S1 (stereo not drawn)	none
O=C(CN1CCOCC1)Nc1ncc(Cc2ccc(Cl)cc2)s1	none (no result: PV pol inh)
S=c1[nH]ccn1Cc1ccccc1	Mtb MbtI inh 68
O=S(=O)(c1ccc(OC(F)(F)F)cc1)N1CCC(c2nc3ccccc3s2)CC1	none (no result: MenB inh, Mtb MbtI inh)
Cc1ccc(NNC(=S)NC(=O)C2CC2)c(C)c1	Mtb MbtI inh 94.6
O=C1CC(=O)N(Cc2ccc(F)cc2)C(=O)N1	none
Cc1nc(C(F)(F)F)ccc1C(=O)NCC1CC1	none
CCC(=O)Nc1ccc2nc(C)n(Cc3ccccc3)c(=O)c2c1	none
CSc1ccc(CCNC(=O)CCc2c(C)nc3c4cccnc4nn3c2C)cc1	PV pol inh 14.0 (no result: MenB inh, Mtb MbtI inh)
COc1ccccc1CN(C)CCN	MenB inh 75
O=C(Oc1ccc(-c2nnco2)cc1)C1c2ccccc2Oc2ccccc21	none

Bioassay records deposited in PubChem by ICCB-Longwood Screening Facility, Harvard Medical School.
